Measurements reported in the OligoGym collection.

biological target: ADORA2B; assay: pooled miR-30 sensor sort-seq; sequence = guide strand; details: shRNA
Also: reference of the scale not given here.

Sequence	sensor-assay potency score (higher = more potent)
TTTGTCAATCCTTGGAGCCTAC	-0.74
TTGGTGGCACTGTCTTTACTGT	-1.19
TTTCACAATGAAAACCAGCCGT	-0.477
TAGCGGAAGTCTCGGTTCCGGT	-1.62
TTAATGTAGATCACCAGCATTA	-1.17
TTGAAATATACCATGTAGCTCA	0.0522
TAATCCACACAGTAAAAGCAGC	-1.13
TTTTGTGAAAAGTGTAGCGGAA	0.0237
TAGAAGTCAGTGCAGAAGCCCA	-0.856
TTTATTTTTCCATTGCCTCTAA	0.2
TATATTTGTCAATCCTTGGAGC	-0.159
TTTCCTTGTGAGGTGTAGCTAT	-0.397
AAACTTTTATACCTGAGCGGGA	-0.968

biological target: ADRA1D; assay: as above; details: shRNA

Sequence	sensor-assay potency score (higher = more potent)
TACATGACCACGATGACCGCCA	0.517
TGACAAGCAGGTTACCTGCCAC	-0.511
TAGTCGGCCAATTCGTAGGCCT	-0.797
TTCTTCTCACGGGAGAACTTGA	-1.13
TAGTTGGTGACGGTCTGCAGGT	-0.977
TTGGCCGCTTTCTTCTCACGGG	-0.602
TGAGAGGATGACAAGCAGGTTA	-0.372
TACCGGTCCACGGAGATGGTGC	-1.15
TGCTGTAGTCGGCCAATTCGTA	-0.975
AAGAAGAAAGGGAACCAGCAGA	-0.303
ATGCGCAGCACCACCTCGGAGG	-1.52
TTGGCGCGCAGCTGGGTCGTGG	-1.53
TACCGCAGAAGCGCTCGTCAGG	-1.24
TACGGTGGCGCTCAGCAGCAGG	-1.13
TAGATGAGCGGGTTCACGCAGC	-0.546
TAGAAGGAGCACACGGAGGAGA	-0.379
TTCACGATGAAATAGTTGGTGA	-0.48
ATAGTTGGTGACGGTCTGCAGG	-1.13
TTGGTGACGGTCTGCAGGTGGC	-1.18
TTGCGCTCGGTCATGATGGCTG	-0.179
TAGGGACACAGCCTCCACCTCT	-1.05
TTCAGCTGCGGGAACAAGGAGC	-0.905

biological target: ADRA2B; assay: as above; details: shRNA

Sequence	sensor-assay potency score (higher = more potent)
TTGGAGTTGTACTCCAGCGCGC	-0.762
TTTATTGATAAAATAGCTCAGA	-0.103
TTGTACTCCAGCGCGCGGCTCA	-0.722
TTCAGTGAGCTGTTGCAGTAGC	0.233
TGTCCGTTGACCTCTCTGGCAG	-0.964
